# MRP reversal – compounds reversing MRP-mediated drug resistance; AID 602; differential viability (reversal), % at 10 µM; 85,000 tested, 0.04% active; H69AR cells + 2 uM doxorubicin, CellTiter-Glo, 72 h;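 active = viability drop by adding the cancer drug above about 55%, with treated viability meeting a 40% cutoff, limit read from the data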;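 note: viability without doxorubicin minus viability with 2 µM doxorubicin for each compound; larger differential means the compound sensitizes cells more to doxorubicin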
# MRP1 act – MRP-1 activation. 140,000 tested, 0.61% active. H69AR cells + doxorubicin, viability rescue, CellTiter-Glo. viability increase, % at 10 µM;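 active = viability gain under doxorubicin at or above a set limit, the compound median plus 3 SD, cut at about 4.7% in these data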;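 note: MRP-1 overexpressing cells given doxorubicin 25 µM after compound pretreatment; 18-22 h compound pretreatment then 72 h with doxorubicin before readout; 0% = doxorubicin-only wells and 100% = vehicle-treated cells without doxorubicin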
# PTK2B oligo ant – blocks oligomerization of human Pyk2 in cells; Q14289; Q293 cells, Pyk2 FERM NanoBiT luminescence; hits give low values; z-score (the deposit names both 25 µM and 10 µM); 99,000 tested, 0.83% active; AID 1347419;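 active = Z-score of -3 or lower, scaled per plate to the spread of control and sample wells; inactive = z-score above -3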;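 note: negative z-score means lost luminescence so less FERM oligomerization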
# CD11b adhes enh – enhancers of human CD11b/CD18 binding to fibrinogen; 93,000 tested, 0.07% active; K562 CD11b/CD18 adhesion to fibrinogen, ATPlite luminescence; activation, % at 10 µM; P05107+P11215; AID 1499;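 active = 10 µM primary screen giving 50% or more activity, confirmed by 40% or more on retest at that dose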
# CD11b adhes inh – CD11b/CD18-fibrinogen binding inhibition. P05107+P11215. K562 CD11b/CD18 adhesion to fibrinogen, ATPlite luminescence; Mn2+ added to activate the integrin. inhibition, % at 10 µM. 93,000 tested, 0.54% active;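 active = primary inhibition of 50% or more at 10 µM, then 40% or more on retest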
# Cav32 inh – human Cav3.2 channel inhibition, primary screen; B-score at 10 µM; O95180; Cav3.2-expressing cells, Fluo-4 calcium fluorescence FDSS; hits give low values; 100,000 tested, 4% active; AID 449739;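 active = single-dose well whose peak fluorescence ratio is a statistical outlier from its plate by either plate-standardised score or position-corrected B-score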
# Active calls of the source: *; . = not tested or not shown. The list is not random: actives were taken first. Their share in the collection is about 4.1%.
SMILES,MRP reversal,MRP1 act,PTK2B oligo ant,CD11b adhes enh,CD11b adhes inh,Cav32 inh
Cc1cccc(N(C(=O)Cn2nnc3ccccc32)C(C(=O)NCc2ccco2)c2ccncc2)c1 (stereo unspecified),-1,-3,-0.56,-1,4,0.72
CCOc1ccc(Cn2nnc(C(=O)NCc3ccc(OC)cc3)c2N)cc1,9,-1,.,5,-1,-5.2*
COc1cnn(-c2ccccc2)c(=O)c1SCc1ccc(Cl)cc1Cl,.,0,-1.1,4,2,-4*
COc1cccc(N2CCN(C3CC(=O)N(c4cccc(Cl)c4)C3=O)CC2)c1 (stereo unspecified),.,2,1.3,-6,-21,-0.22
COc1ccc(Cn2c(CCC(=O)Nc3ccc(C)c(C)c3)nc3cccnc32)cc1,-11,-1,-1.1,4,13,-3.5*
Cc1nn(Cc2ccccc2Cl)c(C)c1C(=O)Nc1nnc(C2CC2)s1,6,-1,-0.41,54*,12,-0.73
CCCN(CCC)C(=O)CC(c1ccccc1)c1cc(C)ccc1O (stereo unspecified),3,-4,-1.5,-3,-5,-5.9*
C=CCn1c(C)cc(C(=O)COc2nncc3ccccc23)c1C,-21,0,-0.37,6,-6,-0.023
CCOC(=O)C1=C(C)N(Cc2ccccc2)C(=O)NC1c1ccc(OC)cc1 (stereo unspecified),0,-2,-2.8,.,.,-5.8*
Cn1c(/C=N/NC(=O)c2ccccc2Br)nc2ccccc21,.,-2,-1.3,.,.,-4.3*
CC(=O)c1c(O)cc(O)cc1CC(=O)O,.,.,.,.,.,0.08
CCOC(=O)C1CCN(C(=O)CSc2n[nH]c(=O)[nH]c2=O)CC1,-15,2,0.63,2,-7,0.13
CCOC(=O)C1=C(CSc2nc(-c3ccncc3)ccc2C#N)OC(N)=C(C#N)C1c1cccnc1 (stereo unspecified),-15,-1,-0.11,-3,-8,-5*
O=C(Nc1cc(Cl)cc(Cl)c1)C(NCC1CCCO1)c1ccccc1 (stereo unspecified),.,-2,.,4,-13,.
O=c1[nH]ncc(N/N=C/c2ccccc2)c1Cl,-3,1,0.36,-2,-7,0.71
COc1cccc(/C=N/N2C(=O)CSC2=S)c1O,.,8.0*,.,.,.,.
CC1CC(C)CN(C(=S)Nc2ccc(SC(F)F)cc2)C1 (stereo unspecified),.,5.0*,.,2,4,.
CCC(=O)N1CCN(c2ccccc2NC(=O)COc2cc(C)ccc2C(C)C)CC1,-6,-5,-2.7,-3,-4,-7.1*
CCN(CCNC(=O)C1CCN(Cc2nc(-c3ccc(Cl)cc3)oc2C)CC1)c1ccccc1,-7,-3,-0.02,-3,19,-8.4*
Cc1ccccc1OCC1Cn2c(nc3c2c(=O)[nH]c(=O)n3C)O1 (stereo unspecified),4,-4,-1,.,.,0.88
Cc1cc(C)n(-c2nnc(C)n2/N=C/c2cc(Br)ccc2OCc2ccccc2)n1,-46,-2,-1.1,4,5,-6.9*
COc1ccc(C(=O)/C=C/c2ccccc2OC)c(OC(=O)c2ccc([N+](=O)[O-])cc2)c1,.,.,-3.3*,.,.,-1.7
O=C(CC1S/C(=N\S(=O)(=O)c2ccccc2)N(c2ccccc2)C1=O)Nc1ccc(F)cc1 (stereo unspecified),.,0,.,.,.,.
CCOC(=O)Cc1csc(NC(=O)c2c(-c3c(Cl)cccc3Cl)noc2C)n1,-2,-2,-1.5,.,.,-4.9*
O=C(CCN1C(=O)/C(=C\c2ccccc2)SC1=S)NNC(=O)c1cccnc1,.,8.8*,.,11,1,.
SMILES,MRP reversal,MRP1 act,PTK2B oligo ant,CD11b adhes enh,CD11b adhes inh,Cav32 inh
COc1ccccc1N1CC(C(=O)Nc2cccc(C(=O)O)c2)CC1=O (stereo unspecified),-2,-1,1.8,1,-25,0.037
O=C(CSc1n[nH]c(=O)n1C1CC1)Nc1cc(Cl)ccc1Oc1ccccc1,0,-1,-1.7,-2,11,-6*
Cc1ccc2cc3cc(C(=O)N4CCN(Cc5ccccc5)CC4)sc3nc2c1,24,0,-0.74,-1,-24,-0.13
CCOC(=O)c1cnn(-c2ccccc2)c1NC(=O)C(F)(F)C(F)(F)C(F)(F)F,.,1,0.17,-5,3,-0.2
O=C1CC(N(Cc2ccc3c(c2)OCO3)C(=O)Nc2ccc(F)cc2)C(=O)N1c1ccccc1 (stereo unspecified),4,-3,0.56,1,8,-0.95
COc1cc(C2c3c(n[nH]c3C)C(=O)N2c2ccc(C)cc2)ccc1O (stereo unspecified),13,-5,-1,0,-6,0.8
Cc1cc(C)cc(N(CC(=O)NCc2ccc3c(c2)OCO3)C(=O)CCC(=O)Nc2ccccn2)c1,18,-1,-2.8,0,-13,-6.1*
O=C(c1cc(C2CC2)nc2ccccc12)N1N=C(C(F)F)CC1(O)C(F)F (stereo unspecified),-17,0,-0.21,.,.,-3.5
